# PubChem BioAssay (Tox21)
# Inconclusive results are not listed. A call without a number means that no potency is given here. The source made the active and inactive calls. Unless noted, calls come from the whole dose curve; as a rule, active = well fitted curve in the direction sought with a large enough effect; inconclusive = small, poorly fitted or top-dose-only effect, or another doubt; inactive = no such curve, though single readings can be large; an effect the other way counts as inactive or inconclusive. Positions of bridges follow the written chain, without caps; N, C: chain ends. Non-standard residues stand in square brackets, D forms with d. Residues, ends and D or L forms follow the SMILES beside them. *: point of attachment. Dab(CH2SO3H) = N[C@@H](CCNCS(=O)(=O)O)C(=O)O; X3 = CC[C@@H](C)CCCCC(=O)*; Dab = NCC[C@H](N)C(=O)O
# Test: qHTS assay to identify small molecule phospholipidosis (PLD) inducers (AID 1259344)
# Details: HepG2 phospholipidosis, LipidTOX Red imaging, 24 h; series mostly up to 38.3 µM
# Outline: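 HepG2 cells on collagen I, attached 4 h at 37 C, were co-treated with compound and LipidTOX Red dye for 24 h at 37 C, then fixed with paraformaldehyde plus Hoechst 33342 and imaged by high-content microscopy for phospholipid accumulation.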
row,SMILES,Potency
1,CCCn1c(=O)[nH]c(=O)c2[nH]cnc21,inactive
2,Cc1c(O)c(=O)ccn1C,inactive
3,N[C@@H](Cc1ccc(O)c(O)c1)C(=O)O,inactive
4,CCOC(=O)Cc1ccc(-c2ccccc2)cc1,inactive
5,CC(C)(S)C(=O)N[C@@H](CS)C(=O)O,inactive
6,CC[C@@H](C(=O)[C@@H](C)[C@@H](O)[C@H](C)CCc1ccc(C)c(O)c1C(=O)O)[C@H]1O[C@](CC)([C@H]2CC[C@](O)(CC)[C@H](C)O2)C[C@@H]1C,inactive
7,COC(=O)C[C@](O)(CCCC(C)(C)O)C(=O)O[C@@H]1C(OC)=CC23CCCN2CCc2cc4c(cc2[C@H]13)OCO4 (stereo partly specified),inactive
8,O=C(CCCN1CCN2CCCC2C1)c1ccc(F)cc1 (stereo unspecified),inactive
9,CCN(CC)C(=S)S,inactive
10,FC(F)(F)C(F)(F)C(F)(F)C(F)(F)C(F)(F)F,inactive
11,O=C1CCC(c2ccc(-n3ccnc3)cc2)=NN1,inactive
12,CC[C@@H](C)CCCCC(=O)N[C@@H](CCNCS(=O)(=O)O)C(=O)N[C@H](C(=O)N[C@@H](CCNCS(=O)(=O)O)C(=O)N[C@H]1CCNC(=O)[C@H]([C@@H](C)O)NC(=O)[C@H](CCNCS(=O)(=O)O)NC(=O)[C@H](CCNCS(=O)(=O)O)NC(=O)[C@H](CC(C)C)NC(=O)[C@@H](CC(C)C)NC(=O)[C@H](CCNCS(=O)(=O)O)NC1=O)[C@@H](C)O (X3-[Dab(CH2SO3H)]T[Dab(CH2SO3H)][Dab][Dab(CH2SO3H)][dL]L[Dab(CH2SO3H)][Dab(CH2SO3H)]T; lactam 4-C),inactive

# Test: qHTS assay to identify small molecule HDAC inhibitors (AID 1259364; active = well fitted curve in the direction sought with a large enough effect in the repeat runs; an effect the other way counts as inactive or inconclusive; note: top concentration of the series differs between compounds; nearly all actives have a fitted effect of over 45% in size)
# Details: HCT-116 HDAC-Glo I/II luminescence, 2 h; series mostly up to 92.4 µM
# Outline: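 Wild-type HCT-116 cells were plated overnight, exposed to compounds for 2 h at 37 °C, then given HDAC-Glo class I/II luminogenic reagent for 30 min at room temperature before luminescence was read.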
row,SMILES,Potency
1,CCCCCCCC1CCC(=O)O1 (stereo unspecified),inactive
2,CC(=O)N(C)C,inactive
3,Nc1ccc(N)c([N+](=O)[O-])c1,inactive
4,CS(=O)(=O)c1ccc([C@@H](CC2CCCC2)C(=O)Nc2cnccn2)cc1Cl,inactive

# Test: qHTS assay to identify small molecule agonists of the sonic hedgehog signaling (Shh) pathway (AID 1259368; calls by dose curve; note: nearly all actives have a fitted effect of over 15% in size)
# Details: NIH/3T3 Gli1-Luc reporter, luciferase, 24 h; series mostly up to 92.4 µM
# Outline: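 NIH/3T3-derived 3T3Gli1-Luc cells carrying a stably integrated Gli1 response element–firefly luciferase reporter were plated, left 4 hr at 37 C, then given compounds in DMSO for 24 hr. Luminescence was read 30 min after adding luciferase reagent.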
row,SMILES,Potency
1,CCCCCCCC1CCC(=O)O1 (stereo unspecified),inactive
2,O=C1Cc2ccccc2C1,inactive
3,Nc1ccc(N)c([N+](=O)[O-])c1,inactive
4,COc1ccc2ccccc2c1,inactive
5,CS(=O)(=O)c1ccc([C@@H](CC2CCCC2)C(=O)Nc2cnccn2)cc1Cl,inactive
